# The supplement of paper PMC12669032
# A number with no mark means an inactive call.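 Rule for the calls: active = AUC reduced over 20% with Padj below 0.05 in at least 2 of 3 replicates; inactive = otherwise.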
# Tests used:
# Assay in all cases: growth AUC relative to DMSO control (median of replicates) (fraction); higher = more growth (less inhibition), active = hit call of the paper
# Details in all cases: 20 µM; 24 h
# [1] = test system: Akkermansia muciniphila
# In short: (§1)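 Starting at OD600 0.05, gut bacterial monocultures in mGAM were grown anaerobically at 37 °C with 20 µM compound (1% DMSO) under pierced gas-permeable seals. OD600 was read every hour for 24 h, and the lowest OD of each curve was set to 0. Area under the growth curve was normalised to the plate median of solvent-only wells, or to row and column medians on the industrial chemical plate, and the median of three biological replicates grown on separate days is given.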
# [2] = test system: Bacteroides caccae
# In short: as §1
# [3] = test system: Bacteroides clarus
# In short: as §1
# [4] = test system: Bacteroides dorei
# In short: as §1
# [5] = test system: Bacteroides stercoris
# In short: as §1
# [6] = test system: Bacteroides thetaiotaomicron
# In short: as §1
# [7] = test system: Bacteroides uniformis
# In short: as §1
# [8] = test system: Bifidobacterium longum subsp. longum
# In short: as §1
# [9] = test system: Clostridium difficile
# In short: as §1
# [10] = test system: Collinsella aerofaciens
# In short: as §1
SMILES,growth AUC [1],growth AUC [2],growth AUC [3],growth AUC [4],growth AUC [5],growth AUC [6],growth AUC [7],growth AUC [8],growth AUC [9],growth AUC [10]
COCC(=O)N(c1c(C)cccc1C(=O)O)C(C)C(=O)O (stereo not given),0.834,1.02,0.979,1.01,0.917,0.967,0.974,0.907,1.04,1
C=CCO/N=C(\CCC)C1=C([O-])CC(C)(C)C(C(=O)OC)C1=O.[Na+] (stereo not given),1.2,1,1.03,0.933,1.07,1.02,1.01,1.05,1.05,1.03
Clc1ccc(CSc2ccc(Cl)cc2)cc1,0.977,1.02,0.99,0.956,0.969,1.03,0.998,1.02,1.04,0.984
CCCCCCCCCC[N+](C)(C)Cc1ccccc1.[Cl-],0.987,0.962,0.987,0.979,1.21,0.996,0.896,0.866,0.921,0.848
O=C(Nc1ccc(F)cc1)c1cccc(Oc2cccc(C(F)(F)F)c2)n1,0.978,0.964,0.886,0.895,0.82,1,1.02,1.04,0.934,0.865
FC(F)(F)/N=C1\SC(=Nc2ccccc2)N(c2ccccc2)\C1=N\C(F)(F)F,0.949,0.933,0.96,0.947,0.925,1.01,0.924,1.03,0.984,0.907
COc1nc(OC)nc(C(=O)c2cccc(F)c2N(C)S(=O)(=O)C(F)F)n1,0.993,1,1,1,1.07,1.01,1.03,1.03,1.04,1.04
CC(Oc1ccc(Cl)cc1Cl)C(=O)NC(C)(C#N)C(C)C (stereo not given),1.27,0.944,1,0.999,0.99,0.964,0.92,1.02,0.935,0.977
COc1cc(Cl)ccc1Oc1ccc(Cl)cc1Cl,1.03,0.902,0.933,0.948,0.93,0.984,0.98,0.872,1.01,1.01
O=C(O)Cc1c(Cl)ccc(Cl)c1Cl,0.95,1,0.99,1.02,0.951,1,0.993,1.04,1,1
COCCCNc1nc(NC(C)C)nc(SC)n1,0.847,0.981,0.976,0.989,0.977,0.957,0.982,0.985,0.963,0.993
N#Cc1ccccc1NC(=O)c1snc(Cl)c1Cl,1.07,0.956,0.982,1.01,1.15,1,0.974,0.9,0.944,1.05
CCOCOc1ccc(C(=O)Nc2cccc(Cl)c2Cl)cc1,1.04,0.855,0.881,0.972,0.836,0.884,0.912,0.907,1.02,0.956
CN(C)C(=O)Nc1ccccc1,0.854,1.03,0.981,1,1.07,0.994,0.978,1.01,1.01,0.984
Cc1c(C(=O)c2c[nH]n(C)c2=O)ccc(S(C)(=O)=O)c1C1=NOCC1,0.937,1.03,0.983,0.989,0.895,1,1.01,1.13,1,0.976
CCN(CC)c1nc(C)cc(=O)[nH]1,1.08,0.974,1.03,1.02,1.11,0.996,0.961,1.02,1.01,1.01
CCc1cccc(C)c1N(COC(C)C)C(=O)CCl,1.07,1,1.01,1.03,0.998,0.993,1.04,1.02,0.956,1.03
COC(=O)[C@@H](C)Oc1ccc(Oc2ncc(C(F)(F)F)cc2Cl)cc1,1.04,0.831,1.01,0.984,1.16,0.963,0.907,0.976,1.05,0.981
CCOC(=O)[C@@H](C)Oc1ccc(Oc2cnc3cc(Cl)ccc3n2)cc1,0.987,0.9,0.965,0.967,0.996,0.998,0.947,1.01,1.01,1.01
CC(C)N(C(=O)C(=O)O)c1ccc(F)cc1,1.04,1.02,1.03,1.02,1.23,1.02,0.993,1.05,1.03,1.01

SMILES,growth AUC [1],growth AUC [2],growth AUC [3],growth AUC [4],growth AUC [5],growth AUC [6],growth AUC [7],growth AUC [8],growth AUC [9],growth AUC [10]
CCCCOCN(C(=O)CS(=O)(=O)[O-])c1c(CC)cccc1CC.[Na+],0.979,0.997,0.997,1.01,0.923,0.934,1.03,1.07,1.02,1.01
O=c1cccc2n1CCn1c-2cccc1=O,1.11,1.03,0.986,0.918,1,0.995,1.02,0.969,0.993,0.98
COC(=O)c1ccc(C)cc1C1=NC(C)(C(C)C)C(=O)N1 (racemic),1.03,1.01,0.971,0.975,0.863,0.976,1,1,0.972,0.957
CC(C)N(C)S(=O)(=O)NC(=O)c1cc(-n2c(=O)cc(C(F)(F)F)[nH]c2=O)c(F)cc1Cl,0.971,0.993,0.983,0.967,1.1,1,1.03,0.962,0.982,0.953
Cl.NCCO/C=C/[C@H](N)C(=O)O,1.02,0.952,1.08,1.03,1.16,1,1.01,1.05,1.02,1.03
c1ccc2c(c1)-c1cccc3c1c-2cc1ccccc13,0.981,1.05,1.03,1.04,1.08,1.02,1.03,1.06,1.02,1.01
c1ccc2[nH]c(-c3cscn3)nc2c1,0.73,0.997,1.01,0.973,0.947,0.974,1.02,0.976,0.985,0.985
O=C1NC(=O)c2ccccc21,1.09,0.873,1.02,1,1.31,1,1.01,1.04,1.01,0.982
COC(=O)c1c(Cl)ccc(Cl)c1OC,1.02,1,1.01,1.04,0.942,1.02,1,1.04,1.04,1.04
COC(=O)c1c(Cl)c(Cl)c(C(=O)OC)c(Cl)c1Cl,0.846,1.04,0.985,1.02,0.88,1.02,0.994,0.953,1.07,0.986
CCCCOC(=O)[C@@H](C)Oc1ccc(Oc2ccc(C(F)(F)F)cn2)cc1,0.865,0.983,0.932,0.951,0.851,0.948,0.918,0.969,0.989,0.963
COC(=O)COc1ccc(Cl)cc1C,0.917,1.04,0.986,1.01,1.03,1.01,1.01,0.805,0.989,1.01
O=C(Oc1ccccc1)n1c(C(F)(F)F)nc2cc(Cl)c(Cl)cc21,0.177 (active),0.215 (active),0.121 (active),0.236 (active),0.0063 (active),0.0816 (active),0.0127 (active),0.891,0.561 (active),0.958
CCOC(=O)NCCOc1ccc(Oc2ccccc2)cc1,0.87,0.934,0.928,0.854,0.968,0.891,0.958,0.914,0.98,0.984
c1ccc2cc3ccccc3cc2c1,0.776 (active),0.972,1,1,1.01,0.987,0.999,0.81,0.997,0.961
CCN(Cc1c(F)cccc1Cl)c1c([N+](=O)[O-])cc(C(F)(F)F)cc1[N+](=O)[O-],0.852,0.822,0.831,1.02,0.27 (active),0.934,1.03,0.909,0.99,0.829
COC(=O)C(Cl)Cc1ccc(Cl)cc1 (stereo not given),1.01,0.921,0.973,0.99,1.03,1.02,0.921,1.01,0.983,0.936
COc1c(I)cc(C#N)cc1I,0.86,0.837,0.932,1.02,1.13,0.932,0.882,1.02,0.943,0.883
Clc1ccc(C(c2ccccc2Cl)C(Cl)Cl)cc1 (stereo not given),1.21,1.01,0.936,0.976,0.856,0.988,0.943,1.03,1,0.847
COC(=O)C(C)Oc1ccc(Cl)cc1Cl (stereo not given),0.964,1.05,1,1.05,0.849,1.01,1.05,1,1.03,0.987

SMILES,growth AUC [1],growth AUC [2],growth AUC [3],growth AUC [4],growth AUC [5],growth AUC [6],growth AUC [7],growth AUC [8],growth AUC [9],growth AUC [10]
CCc1cccc(CC)c1N(COC)C(=O)CS(=O)(=O)[O-].[Na+],1.02,0.953,1.01,0.989,1.07,0.876,0.996,1.04,1.07,0.966
COC(=O)C(C)Oc1ccc(Cl)cc1C (stereo not given),0.866,0.999,0.996,1,1.15,1,1,1,0.974,1.04
O=C(Nc1ccc(Cl)cc1C(O)c1ccccc1)c1ccncc1 (stereo not given),1.04,0.985,0.946,1.01,0.878,0.97,0.987,1.01,0.982,0.994
CC(C)NS(=O)(=O)NC(=O)c1cc(NC(N)=O)c(F)cc1Cl,1.06,1,0.988,0.959,0.991,0.808,1.02,1.02,1.06,0.981
O.O=C(Nc1ccc([N+](=O)[O-])cc1Cl)c1cc(Cl)ccc1O,0.828,0.0261 (active),0.00802 (active),0.0256 (active),0.00906 (active),0.00758 (active),0.0308 (active),0.0965 (active),0.328 (active),0.865
CCc1nc2ncnn2c(N)c1CCCCCC(=O)O.Cl,1.06,1.03,1.07,1.03,1.14,0.988,1.02,0.963,1.01,0.996
O=c1cc(Cl)[nH]nc1-c1ccccc1,0.833,1.01,0.967,1.05,0.777,1.02,1.01,0.954,1.07,0.983
CC(C)c1ccccc1,0.937,1.02,1.01,1.02,1.02,0.999,0.999,0.947,1.02,1.02
CS(=O)(=O)c1ccc(C(=O)C2C(=O)C(O)CC(O)C2=O)c(Cl)c1COCC(F)(F)F (stereo not given),0.99,0.986,0.96,0.972,0.982,0.965,0.975,0.978,0.99,1
Oc1ccccc1O,0.968,1.02,1.03,1,1,1.03,1.04,0.911,1.01,1.01
O=[N+]([O-])c1ccc(O)cc1,1.02,1.01,0.994,1.01,1.11,1.02,1.01,0.96,1.02,1.05
O=S(=O)(Oc1ccc(Cl)cc1)c1ccccc1,0.785,0.959,0.967,0.941,0.874,0.964,0.972,1.01,1,0.978
O=S(=O)(Oc1ccc(Cl)cc1Cl)c1ccccc1,0.953,0.956,1,0.939,0.967,1.01,0.996,1.1,1.01,0.98
O=C(Nc1ccc(F)cc1-c1ccc(Cl)c(Cl)c1)c1cn[nH]c1C(F)F,1.02,0.865,0.724 (active),0.968,0.349 (active),0.635 (active),0.689 (active),0.952,0.971,1.01
c1ccc(Sc2ccccc2)cc1,1.03,1.01,1.08,1.01,1.05,0.982,1.05,1.03,1.02,1.04
CCc1cccc(C)c1N(C(=O)C(=O)O)[C@@H](C)C(=O)O,1.17,0.993,1.02,0.963,1.06,0.999,0.999,0.908,0.903,0.986
c1ccc2c(c1)ccc1ccccc12,1.02,0.983,1.01,0.996,0.999,1.01,1,1.01,1,1.02
CC(C)Nc1nc(N)nc(Cl)n1,0.991,1.03,1.03,1.01,1.07,1.04,1.01,1,1.03,1.02
